Several values for one entry are separate records, joined by “and”; a condition that tells them apart may be missing. Identical values can stand only once. A number with no mark means an inactive call. Records with an inconclusive call do not appear. Activity calls are given as the source filed them. Unless noted, the call rests on the fitted dose curve; in most records, active means well fitted curve in the direction sought with a large enough effect; inconclusive means small, poorly fitted or top-dose-only effect, or another doubt; inactive means no such curve, though single readings can be large; an effect the other way counts as inactive or inconclusive.

Test [1] concerns the target Cytochrome P450 1A2 (Homo sapiens) (UniProt P05177). The test is described as follows: p450-cyp1a2 (AID 410; calls by dose curve; further: potency means the concentration at half of the fitted maximal effect). Summed up: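 Luminescent readout of luciferin formed from Luciferin-ME by human CYP1A2; data normalized against complete inhibition by 57 uM furafylline. Enzyme 20nM, substrate 100uM at Km, 100mM KPO4 buffer, 60 min reaction at room temperature.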
Test [2] in a line: NFAT Signaling Pathway (AID 444; active means well fitted curve in either direction with a large enough effect, not every such curve was filed as active;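 further: carbachol stimulus at about its EC50 of 1 µM final; on the % scale 0 is the no-effect control and ±100 the full control effect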). Particulars: Jurkat NFAT-bla M1, carbachol, beta-lactamase ratio, 5 h; at 38 µM (top of the series). Summed up:
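Jurkat cells with NFAT-driven β-lactamase reporter and co-expressed M1 receptor, stimulated with carbachol (final 1 uM, ~EC50), compound titration, 5 h at 37 °C. CCF4 loaded 1 h at RT; 460/530 nm ratio gave %activity and AC50.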

Test [3] deals with Glucocorticoid receptor (Homo sapiens) (UniProt P04150). The test is described as follows: GR-GFP Redistribution (AID 450;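 active means compounds whose dose series gives a full or clear partial fitted curve of increased nuclear translocation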; further: potency means the concentration at half of the fitted maximal effect). As to conditions: U2OS GR-GFP nuclear translocation, laser cytometry, 2 h.
Test [4] shares this target. The test is described as follows: GR-EFC Redistribution (AID 451; calls by dose curve; further: potency means the concentration at half of the fitted maximal effect). As to conditions: CHO-K1 GR-EFC translocation, beta-gal luminescence, 2 h. In a few lines:
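CHO-K1 cells expressing nuclear EA and GR-ED fragments of b-gal; compounds titrated up to 46 uM final, 2 h at 37 C. GR nuclear translocation read as complemented b-gal luminescence after 1 h RT detection.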

For test [5], the target named is Mitogen-activated protein kinase 10 (Mus musculus) (UniProt Q61831). The test is described as follows: JNK3 AlphaScreen Assay (AID 530; active means well fitted curve in either direction with a large enough effect, not every such curve was filed as active;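 further: kinase came from lysate of stimulated human HepG2 cells; signal reports phosphorylation of biotinylated GST-cJun 1-79 at Ser73 with 10 µM ATP; on the % scale 0 is the no-effect control and ±100 the full control effect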). In a few lines: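 Pre-activated (IL-1β/TNFα) JNK3 in HepG2 lysates phosphorylates biotin-GST-cJun(1-79), 10 uM ATP; anti-phospho-cJun(Ser73) AlphaScreen read at room temperature, pH 7.6 Tris buffer. Compounds pre-incubated 15 min as titrations.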

The target of test [6] is 3',5'-cyclic-AMP phosphodiesterase 4B (Homo sapiens) (UniProt Q07343). The test is described as follows: qHTS Assay for Inhibitors of PDE-IV (AID 607; active means well fitted activation curve with a large enough effect in the main read-out, with a control signal flat, not every such curve was filed as active; further: % of control where 0% means no effect). Summed up:
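The readout is membrane depolarisation from a cAMP-sensing CNG channel, detected with a potential dye at ex 535/em 590. Cells were HEK293-derived (endogenous PDE-IV) at 1000 cells/well, titrated up to 22.9 uM final.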
For orientation: Quantitative high-throughput screening tests each substance at several concentrations.

Test [7] addresses Guanine nucleotide-binding protein G(i) subunit alpha-1 (Homo sapiens) (UniProt P63096). Description: qHTS Assay for Inhibitors of RGS12 GoLoco Motif Activity (Green Fluorophore) (AID 879).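 Further: 0% = labeled peptide with Gαi1 and full inhibition = labeled peptide alone without protein; negative values mean loss of peptide binding seen as reduced polarization.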 In a few lines: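 Fluorescence polarization assay: 50 nM Gαi1 with 10 nM FITC-labeled RGS12 GoLoco peptide in 10 mM Tris pH 7.5, 150 mM NaCl, 0.1 mM GDP, 0.05% NP40, 10 min at room temperature with compound.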

In test [8] the target is Cytochrome P450 2C9 (Homo sapiens) (UniProt P11712). Description: qHTS Assay for Inhibitors and Substrates of Cytochrome P450 2C9 (AID 883). Further: potency means the concentration at half of the fitted maximal effect; nearly all actives have a fitted effect of over 60% in size. In a few lines:
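Signal: luciferase luminescence reporting luciferin produced by CYP2C9. Conditions: 10nM enzyme, Luciferin-H 100uM at KM, 25mM KPO4, 37C, 60 min NADPH-driven reaction. Reference: 57uM sulphaphenazole as 100% inhibition.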

In test [9] the target is Cytochrome P450 3A4 (Homo sapiens) (UniProt P08684). The test is described as follows: qHTS Assay for Inhibitors and Substrates of Cytochrome P450 3A4 (AID 884). Further: potency means the concentration at half of the fitted maximal effect; nearly all actives have a fitted effect of over 50% in size. In a few lines:
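20 nM human CYP3A4 with 25 uM Luciferin-PPXE (at KM) in 200 mM KPO4, preincubated 10 min with compound; NADPH regeneration started a 60 min RT reaction. Luciferin detected by luminescence, normalized to 57 uM ketoconazole as full inhibition.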

For test [10] the target is unchanged. Description: qHTS Assay for Activators of Cytochrome P450 3A4 (AID 885). Further: nearly all actives have a fitted effect of over 65% in size. In a few lines:
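Steps: enzyme/substrate mix dispensed; compound added, 10 min RT; NADPH regeneration solution added, 60 min RT; luciferin detection buffer stops reaction; 20 min later luminescence measured.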

The target of test [11] is Muscarinic acetylcholine receptor M1 (Rattus norvegicus) (UniProt P08482). The test is described as follows: qHTS Assay for Antagonists of Acetylcholine Muscarinic M1 Receptor: Kinetic Measurement of Intracellular Calcium Response (AID 943).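 Further: Fluo-4 calcium signal as peak divided by basal fluorescence over 4 min; nearly all actives have a fitted effect of over 75% in size.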 In a few lines:
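Rat M1-CHO cells, 2000/well, overnight → Fluo-4 no-wash dye with probenecid, 1 h 37C → compound 10 min, room temp → basal read 6 s → carbachol EC80 (100 nM) → 4 min kinetic read; peak/basal.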

Test [12] concerns the target Pyruvate kinase (Leishmania mexicana) (UniProt Q27686). The test is described as follows: qHTS Validation Assay for Inhibitors of Leishmania Mexicana Pyruvate Kinase (AID 945).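 Further: 0% = DMSO only neutral control wells.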 In a few lines: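 Eight-point qHTS titrations in triplicate, data normalized to DMSO neutral control. Reaction: 0.2 nM LmPYK E451W mutant, 0.5 mM PEP, 0.1 mM ADP, 7 mM MgCl2, pH 7.2, one hour at room temperature; luminescent ATP detection.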

The target of test [13] is Pyruvate kinase PKM (Homo sapiens) (UniProt P14618). Description: qHTS Assay for Activators of Human Muscle Pyruvate Kinase (AID 954; active means well fitted curve in the direction sought with a large enough effect, not every such curve was filed as active;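 further: 0% = uninhibited enzyme and -100% = no enzyme or full thiadiazolimine inhibition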). In a few lines: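 Reaction: 0.1 nM purified PKM2 with 0.5 mM phosphoenolpyruvate and 0.1 mM ADP, room temperature, 1 h. Readout: luciferase-based ATP luminescence after stop reagent. Activators judged against a 0.3 nM enzyme column.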
Test [14] in a line: Validation of Assay for Modulators of Lamin A Splicing (AID 1459; active means well fitted curve in the direction sought with a large enough effect in the signal ratio; the % refers to the signal ratio;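 further: cells exposed to compound for two days before reading; 0% is about no effect; ratio rise marks activators and ratio drop marks inhibitors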). Summed up:
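S3 HeLa stably expressing lamin A-EGFP splicing minigene and DsRed2, 600 cells/well in Opti-MEM with 2% FBS, treated 48 h at 37C; laser-scanning cytometry gives GFP/RFP total intensity ratio; ancitabine positive control, 0.5% DMSO vehicle.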

Test [15] can be described thus: Counterscreen for APE1 Inhibitors: Fluorescent Dye Displacement Validation Assay (AID 1707).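 Further: plate controls were ThO with dsDNA and no compound for no effect and ThO without dsDNA for full effect.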 Summed up:
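Assay buffer: Tris-HCl pH7.5 with 50mM NaCl, 2 mM MgCl2, 0.01% Tween-20. Dye 250 nM, duplex 50 nM final. Readout: decrease in ThO endpoint fluorescence, 480 nm excitation, 540 nm emission.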

The target of test [16] is Endonuclease 4 (Escherichia coli (strain K12)) (UniProt P0A6C1). Description: Counterscreen for APE1 Inhibitors: qHTS Validation Assay for Inhibitors of Endonuclease IV (AID 1708). Further: on the % scale 0 is the no-effect control and ±100 the full control effect. In a few lines:
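E. coli EndoIV at 2 nM final, preincubated 15 min at room temperature with compound, then 50 nM TAMRA/BHQ-2 THF abasic-site duplex added. Buffer: 50 mM Tris-HCl pH 7.5, 50 mM NaCl, 2 mM MgCl2, 1 mM DTT, 0.01% Tween-20. Kinetic fluorescence increase, third minus first read.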
For orientation: Counterscreens check selectivity or assay interference.

Test [17] can be described thus: qHTS for differential inhibitors of proliferation of Plasmodium falciparum line 7G8 (AID 1815).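 Further: potency means the concentration at half of the fitted maximal effect; parasite growth measured after three days of incubation.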
A short description of test [18]: qHTS for differential inhibitors of proliferation of Plasmodium falciparum line GB4 (AID 1816).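 Further: potency means the concentration at half of the fitted maximal effect; parasite growth measured after 72 h incubation.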 As to conditions: Potency: Plasmodium falciparum GB4 proliferation inhibition.
Test [19] is described as follows: qHTS for differential inhibitors of proliferation of Plasmodium falciparum line 3D7 (AID 1876). Further: potency means the concentration at half of the fitted maximal effect.
A short description of test [20]: qHTS for differential inhibitors of proliferation of Plasmodium falciparum line D10 (AID 1877).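 Further: potency means the concentration at half of the fitted maximal effect; parasites grown with compound for 72 h before DNA staining.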
A short description of test [21]: qHTS for differential inhibitors of proliferation of Plasmodium falciparum line Dd2 (AID 1882). Further: potency means the concentration at half of the fitted maximal effect; nearly all actives have a fitted effect of over 65% in size. Particulars: Potency: Plasmodium falciparum Dd2 proliferation inhibition. In a few lines: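 Dd2-infected erythrocytes (0.3% parasitemia, 2.5% hematocrit final) incubated with compound 72 h at 37 C, 5% CO2; lysed with saponin/Triton buffer containing SYBR Green I, incubated overnight in the dark, then read by fluorescence (485/535 nm). Normalized to 0.29 uM artemisinin and DMSO.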

A short description of test [22]: qHTS for differential inhibitors of proliferation of Plasmodium falciparum line W2 (AID 1883).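 Further: potency means the concentration at half of the fitted maximal effect; parasites grown with compound for 72 h before lysis and staining.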 Particulars: Potency: Plasmodium falciparum W2 proliferation inhibition.

Chain of Glucocorticoid receptor (Homo sapiens) (P04150 whole entry, looked up): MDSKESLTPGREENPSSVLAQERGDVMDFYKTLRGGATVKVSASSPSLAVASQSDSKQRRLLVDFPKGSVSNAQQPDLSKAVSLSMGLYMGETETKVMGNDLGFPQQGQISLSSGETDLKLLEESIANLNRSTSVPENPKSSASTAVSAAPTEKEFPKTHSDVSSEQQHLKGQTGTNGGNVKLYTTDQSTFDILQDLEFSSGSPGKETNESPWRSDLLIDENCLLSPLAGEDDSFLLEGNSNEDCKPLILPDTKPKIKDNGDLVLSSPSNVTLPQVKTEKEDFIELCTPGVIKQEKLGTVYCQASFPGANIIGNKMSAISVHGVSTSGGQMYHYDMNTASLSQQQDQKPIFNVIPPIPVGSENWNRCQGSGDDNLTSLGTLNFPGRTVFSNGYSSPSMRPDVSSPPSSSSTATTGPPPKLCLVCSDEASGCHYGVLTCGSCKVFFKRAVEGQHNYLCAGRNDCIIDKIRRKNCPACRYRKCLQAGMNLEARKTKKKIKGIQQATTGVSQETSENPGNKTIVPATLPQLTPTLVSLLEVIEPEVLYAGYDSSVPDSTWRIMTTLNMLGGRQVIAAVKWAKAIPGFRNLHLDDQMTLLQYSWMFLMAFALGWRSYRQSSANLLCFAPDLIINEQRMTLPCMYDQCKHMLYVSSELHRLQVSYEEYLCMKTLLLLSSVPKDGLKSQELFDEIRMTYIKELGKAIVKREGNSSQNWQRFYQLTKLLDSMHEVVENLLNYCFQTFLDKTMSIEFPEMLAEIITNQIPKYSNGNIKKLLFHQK
Chain of Cytochrome P450 3A4 (Homo sapiens) (P08684 whole entry, looked up): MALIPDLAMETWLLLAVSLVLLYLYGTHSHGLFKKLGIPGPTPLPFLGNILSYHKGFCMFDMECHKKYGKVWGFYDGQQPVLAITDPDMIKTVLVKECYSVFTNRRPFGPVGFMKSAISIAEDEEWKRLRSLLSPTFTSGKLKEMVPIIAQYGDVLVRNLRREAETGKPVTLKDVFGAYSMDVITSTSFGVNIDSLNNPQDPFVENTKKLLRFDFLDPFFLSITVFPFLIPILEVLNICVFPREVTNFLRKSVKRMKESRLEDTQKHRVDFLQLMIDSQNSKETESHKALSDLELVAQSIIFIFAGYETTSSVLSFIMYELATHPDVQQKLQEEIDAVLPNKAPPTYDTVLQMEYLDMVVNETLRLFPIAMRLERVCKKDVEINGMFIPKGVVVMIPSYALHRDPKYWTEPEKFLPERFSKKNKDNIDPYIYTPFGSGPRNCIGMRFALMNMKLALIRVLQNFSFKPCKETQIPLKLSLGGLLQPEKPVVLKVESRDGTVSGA
Chain of Cytochrome P450 2C9 (Homo sapiens) (P11712 whole entry, looked up): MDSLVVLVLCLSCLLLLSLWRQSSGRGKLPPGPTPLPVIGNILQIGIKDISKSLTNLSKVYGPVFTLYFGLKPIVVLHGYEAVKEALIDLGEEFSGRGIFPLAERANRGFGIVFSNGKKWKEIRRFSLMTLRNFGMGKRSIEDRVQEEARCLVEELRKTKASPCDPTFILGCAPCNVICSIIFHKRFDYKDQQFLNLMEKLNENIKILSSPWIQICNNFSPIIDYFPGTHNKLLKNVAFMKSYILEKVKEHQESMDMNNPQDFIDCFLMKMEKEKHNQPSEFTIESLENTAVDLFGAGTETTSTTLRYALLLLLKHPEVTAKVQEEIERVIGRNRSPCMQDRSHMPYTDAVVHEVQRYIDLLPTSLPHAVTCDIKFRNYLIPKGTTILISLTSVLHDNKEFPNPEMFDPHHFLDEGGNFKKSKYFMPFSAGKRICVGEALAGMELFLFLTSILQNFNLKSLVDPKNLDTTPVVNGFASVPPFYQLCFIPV
Chain of Cytochrome P450 1A2 (Homo sapiens) (P05177 whole entry, looked up): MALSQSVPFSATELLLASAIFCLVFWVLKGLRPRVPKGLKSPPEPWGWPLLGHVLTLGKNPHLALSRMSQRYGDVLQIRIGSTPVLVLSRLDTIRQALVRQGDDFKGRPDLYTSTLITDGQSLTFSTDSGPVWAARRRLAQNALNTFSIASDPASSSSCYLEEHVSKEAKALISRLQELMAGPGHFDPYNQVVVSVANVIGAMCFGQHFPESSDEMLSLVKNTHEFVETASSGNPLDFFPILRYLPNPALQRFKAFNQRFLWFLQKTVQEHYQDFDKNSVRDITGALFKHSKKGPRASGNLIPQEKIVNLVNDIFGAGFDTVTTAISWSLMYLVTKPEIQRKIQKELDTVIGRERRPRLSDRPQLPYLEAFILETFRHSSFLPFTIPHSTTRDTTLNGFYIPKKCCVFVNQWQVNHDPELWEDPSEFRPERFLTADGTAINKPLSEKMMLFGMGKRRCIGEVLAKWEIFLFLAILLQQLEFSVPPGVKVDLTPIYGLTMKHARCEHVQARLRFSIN
Chain of 3',5'-cyclic-AMP phosphodiesterase 4B (Homo sapiens) (Q07343 whole entry, looked up): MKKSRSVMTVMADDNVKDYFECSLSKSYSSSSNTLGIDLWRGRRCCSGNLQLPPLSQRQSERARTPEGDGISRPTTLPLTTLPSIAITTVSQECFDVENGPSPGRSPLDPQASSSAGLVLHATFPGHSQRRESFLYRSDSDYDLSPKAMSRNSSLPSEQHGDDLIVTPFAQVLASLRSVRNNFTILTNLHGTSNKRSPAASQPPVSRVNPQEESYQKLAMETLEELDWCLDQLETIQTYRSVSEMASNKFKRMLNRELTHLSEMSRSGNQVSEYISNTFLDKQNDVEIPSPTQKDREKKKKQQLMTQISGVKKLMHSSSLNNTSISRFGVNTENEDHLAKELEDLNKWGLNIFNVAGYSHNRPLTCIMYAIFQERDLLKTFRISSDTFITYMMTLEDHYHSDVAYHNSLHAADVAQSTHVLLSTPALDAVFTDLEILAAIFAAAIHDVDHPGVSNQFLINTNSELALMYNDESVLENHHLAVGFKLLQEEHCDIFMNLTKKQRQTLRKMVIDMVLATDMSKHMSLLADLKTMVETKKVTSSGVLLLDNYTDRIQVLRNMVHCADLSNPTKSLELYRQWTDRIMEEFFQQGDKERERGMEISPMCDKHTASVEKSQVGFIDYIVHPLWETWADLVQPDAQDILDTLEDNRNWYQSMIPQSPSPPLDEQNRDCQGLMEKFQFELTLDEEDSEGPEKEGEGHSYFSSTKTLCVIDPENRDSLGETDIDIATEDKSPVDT
Chain of Muscarinic acetylcholine receptor M1 (Rattus norvegicus) (P08482 whole entry, looked up): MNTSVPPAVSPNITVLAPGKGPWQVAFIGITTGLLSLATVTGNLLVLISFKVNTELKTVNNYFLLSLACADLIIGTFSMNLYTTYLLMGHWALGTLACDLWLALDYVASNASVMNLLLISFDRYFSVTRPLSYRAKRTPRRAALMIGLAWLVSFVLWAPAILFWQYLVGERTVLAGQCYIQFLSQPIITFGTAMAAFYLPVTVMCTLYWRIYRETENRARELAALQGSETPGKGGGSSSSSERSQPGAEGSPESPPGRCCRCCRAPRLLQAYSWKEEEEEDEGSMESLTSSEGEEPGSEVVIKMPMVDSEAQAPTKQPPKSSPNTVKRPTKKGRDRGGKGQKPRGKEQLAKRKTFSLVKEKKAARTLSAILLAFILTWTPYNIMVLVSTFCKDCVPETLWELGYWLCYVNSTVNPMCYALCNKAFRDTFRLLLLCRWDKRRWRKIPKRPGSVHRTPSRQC
Chain of Pyruvate kinase PKM (Homo sapiens) (P14618 whole entry, looked up): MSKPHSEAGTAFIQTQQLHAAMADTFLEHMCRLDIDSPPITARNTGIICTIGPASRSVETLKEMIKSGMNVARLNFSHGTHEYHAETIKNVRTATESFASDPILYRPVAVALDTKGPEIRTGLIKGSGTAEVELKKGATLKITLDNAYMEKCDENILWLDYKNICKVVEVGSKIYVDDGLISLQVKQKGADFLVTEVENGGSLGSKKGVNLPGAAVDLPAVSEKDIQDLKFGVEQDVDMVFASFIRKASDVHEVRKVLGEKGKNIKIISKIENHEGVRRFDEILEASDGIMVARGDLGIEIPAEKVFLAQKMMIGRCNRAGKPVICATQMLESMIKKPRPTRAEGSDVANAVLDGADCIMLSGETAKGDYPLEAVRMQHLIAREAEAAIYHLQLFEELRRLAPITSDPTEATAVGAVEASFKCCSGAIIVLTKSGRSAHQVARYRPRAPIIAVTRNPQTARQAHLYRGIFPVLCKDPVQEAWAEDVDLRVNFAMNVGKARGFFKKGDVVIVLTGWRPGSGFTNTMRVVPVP
Chain of Pyruvate kinase (Leishmania mexicana) (Q27686 2-499 E452W): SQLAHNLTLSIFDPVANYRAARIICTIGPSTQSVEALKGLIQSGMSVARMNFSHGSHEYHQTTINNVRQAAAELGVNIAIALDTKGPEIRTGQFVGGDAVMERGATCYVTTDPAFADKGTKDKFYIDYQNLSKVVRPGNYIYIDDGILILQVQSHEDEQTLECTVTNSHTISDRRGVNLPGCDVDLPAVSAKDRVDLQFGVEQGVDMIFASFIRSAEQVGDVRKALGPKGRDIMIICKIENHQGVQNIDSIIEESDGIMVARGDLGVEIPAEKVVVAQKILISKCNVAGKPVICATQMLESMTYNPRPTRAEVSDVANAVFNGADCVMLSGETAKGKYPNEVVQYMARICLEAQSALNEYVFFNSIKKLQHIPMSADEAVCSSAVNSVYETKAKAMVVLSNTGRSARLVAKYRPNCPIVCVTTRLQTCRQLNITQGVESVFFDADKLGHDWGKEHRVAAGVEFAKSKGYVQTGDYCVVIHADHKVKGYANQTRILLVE
Chain of Guanine nucleotide-binding protein G(i) subunit alpha-1 (Homo sapiens) (P63096 whole entry, looked up): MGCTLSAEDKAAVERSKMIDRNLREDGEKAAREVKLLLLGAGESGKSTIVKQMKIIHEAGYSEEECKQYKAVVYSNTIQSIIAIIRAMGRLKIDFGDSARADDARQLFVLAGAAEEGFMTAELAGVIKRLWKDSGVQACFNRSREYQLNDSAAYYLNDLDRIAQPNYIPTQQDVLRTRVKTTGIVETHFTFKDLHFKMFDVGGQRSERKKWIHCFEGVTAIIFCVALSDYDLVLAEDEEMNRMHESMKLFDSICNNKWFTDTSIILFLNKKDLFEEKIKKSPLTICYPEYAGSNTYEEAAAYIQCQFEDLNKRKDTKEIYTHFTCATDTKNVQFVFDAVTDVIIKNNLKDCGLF

For `COc1cc2c(cc1C(F)(F)F)N(C(=O)Nc1cc(F)cc(-c3cccnc3)c1)CC2`, the Potency was 794 nM (active) and 316 nM (active) in test [1]; over 46 µM in test [3]; over 46 µM in test [4]; 10 µM (active) and 794 nM (active) in test [8]; 2.51 µM (active) in test [9]; 2 µM (active) in test [17]. In addition, the Potency in [18] is 2.24 µM (active); in test [19], 1.58 µM (active); in [20], 2.24 µM (active); in test [21], 6.31 µM (active); in test [22], 2.24 µM (active). Besides, the activity change, negative = inhibition in [2] is -8.89%. Besides, the Potency result in test [5], in test [6], in [10], in [11], in test [12] and in test [15] was “inactive” throughout. Moreover, the Potency result in [16] was “inactive”. For the same compound, the call in [7], in test [13] and in test [14] was inactive.

(Values after PubChem BioAssay (NCATS).)
